Compound activity from PubChem BioAssay.
A selection: hits, their analogues and other compounds. The true share with any hit is near 1.8%.
NALP1 yeast inh – NALP1 inflammasome inhibitors in reconstituted yeast, colorimetric, S. cerevisiae, triplicate retest | S. cerevisiae NALP1/ASC/caspase-1 growth, X-gal OD620, 72 h | inhibition, % at 10 µM | 280,000 compounds, 0.61% hits; in the data active = inhibition mostly above about 24%, no sharp cut-off; inactive = mostly below about 32%
Mot1-301 SUMO – yeast Mot1-301 growth rescue at high temperature, primary screen, SUMOylation pathway inhibitor project, S. cerevisiae, ATP luminescence, 38.5C. S. cerevisiae Mot1-301 growth rescue; percent above DMSO median, 100 means doubled. growth rescue, % at 18.8 µM. 320,000 compounds, 1% hits. AID 2716, 2010;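 active = every valid replicate shows activation above 250% relative to neutral control wells; inactive = the rest, any valid replicate at or below 250%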;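 note: OY570 slx delta 5 strain wells were the positive control but not used for scaling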
PolyA inhibitor – polyadenylation inhibitors in yeast reporter cells, primary screen, luminescence, S. cerevisiae; S. cerevisiae SKY197-pL101 polyadenylation reporter, beta-gal luminescence; efflux-impaired pdr1/pdr3 knockout yeast; score 100 = 6 SD above DMSO; activity score, % at 12 µM; 300,000 compounds, 0.02% hits; AID 1875, 2009;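 active = lowest replicate activity score at least 50, where 100 means six control SD above control mean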;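 note: yeast exposed to compound for 9 h at 30 °C; higher score means more reporter readthrough which indicates perturbed polyadenylation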
NLRP3 yeast inh – NALP3 inflammasome inhibitors in reconstituted yeast, primary screen, luminescence, uHTS. AID 2825, 2010. 330,000 compounds, 0.39% hits. inhibition, % at 10 µM. Yeast reconstituted NLRP3/ASC/caspase-1, beta-gal luminescence, 24 h;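 active = inhibition of 50% or more; inactive = inhibition below 50%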;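 note: plate controls were induced DMSO wells for no effect and uninduced yeast grown without galactose for full effect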
Mot1 SUMO dose – growth restoration of Mot1-301 yeast on galactose, dose response, SUMO pathway inhibitor project, whole organism, S. cerevisiae, ATP luminescence, cherry-picked samples | shares compounds with Mot1-301 SUMO | S. cerevisiae Mot1-301 galactose growth, 24 h; -100 = growth of slx-deleted rescue strain | growth activity, percent, % at 42 µM | 2,300 tested, under 10 active | AID 493004, 2010;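 active = Signal drops as the depositor expects, and the fitted half-maximal dose is no more than ten times the top valid tested dose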;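 note: more negative values mean stronger growth rescue toward the control strain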
Starred values were filed as active, the others as inactive; i = inactive; / = no result shown; + = active, no number.

SMILES	NALP1 yeast inh	Mot1-301 SUMO	PolyA inhibitor	NLRP3 yeast inh	Mot1 SUMO dose
CCOc1ccc(S(=O)(=O)N2CCN(C(=O)CN3C(=O)NC4(CCCC4)C3=O)CC2)cc1	/	666*	-5	8	-1
Cc1ccc(-n2nnnc2SCC#N)cc1	-4	716*	-13	-15	0
COc1cc(C(c2c(C)[nH][nH]c2=O)c2c(C)[nH][nH]c2=O)cc(OC)c1OC	-19	674*	1	2	0
CC(=O)C1=C(O)C(=O)N(c2nccs2)C1c1ccc(F)cc1 (stereo unspecified)	29	i	22	16	/
Cc1cccc(N=C2C(=O)Nc3c(Cl)cccc32)c1	-7	562*	2	16	0
COc1ccc(CNC(=O)C[C@H]2C(=O)N(CCc3ccccc3)C[C@@H]2Cc2ccccc2)cc1	1	-12	-7	15	/
COc1ccc(NC(=O)c2cccc3c2C(=O)N(C2CCCCC2)C3)cc1	15	2	4	15	/
COC(=O)C1C(c2ccc(OC)c(OC)c2)NC(c2ccc(OC)c(OC)c2)C(C(=O)OC)S1(=O)=O (stereo unspecified)	-51	520*	4	-1	0
Cc1onc(-c2c(F)cccc2Cl)c1C(=O)N1CCc2ccccc2C1	17	-33	-4	24	/
CCOC(=O)C1CCCN(C(=O)/C=C/c2cc(OC)c(OC)c(OC)c2)C1 (stereo unspecified)	-18	3	6	10	/
O=c1[nH]cnc2sc3c(c12)CCC3	4	626*	5	-7	0
O=C(OCc1nnc(-c2ccccc2)o1)c1ccc(Br)o1	/	-12	23	22	/
O=C(Nc1ccccn1)C1CCN(S(=O)(=O)c2ccc3c(c2)OCCCO3)CC1	/	11	6	21	/
O=C(N/N=C/c1ccccc1)c1[nH]c2ccc(Br)cc2c1-c1ccccc1	12	491*	-2	7	0
Cc1ccc(-c2noc(C3CCCN(S(=O)(=O)c4ccc5ccccc5c4)C3)n2)o1 (stereo unspecified)	10	765*	-17	14	0
COc1ccccc1CN1C(=O)CN(C2CCCCCC2)C(=O)C1c1ccc(F)cc1 (stereo unspecified)	20	-10	-9	5	/
COc1ccc(C)cc1N(CC(=O)N1CCOCC1)S(C)(=O)=O	-3	8	2	-3	/
Oc1c(Cl)cc(Cl)cc1/C=N/c1nc(-c2ccc(Cl)cc2)cs1	12	719*	3	12	-1
CC(C)C1=CC(=Nc2ccc(S(N)(=O)=O)cc2)C=C(C(C)C)C1=O	11	+	18	9	0
Cc1onc(-c2c(F)cccc2Cl)c1C(=O)NC1CC1	3	-3	12	4	/
Cc1nc(CCNC(=O)c2ccccc2)cs1	24	641*	15	21	0
CSCCC(NS(=O)(=O)c1ccccc1F)C(=O)NCC(c1ccc(F)cc1)N1CCOCC1 (stereo unspecified)	/	-9	1	17	/
COCCN(C(=O)COC(=O)C1(C)CC1(Cl)Cl)c1c(N)n(Cc2ccccc2)c(=O)[nH]c1=O (stereo unspecified)	-1	40	3	11	/
O=C(Nc1nnc(COc2ccc(F)cc2)s1)c1cccs1	29	940*	-19	15	-1
COc1ccc(C(=O)COc2ccc3ccc(=O)oc3c2)cc1	7	426*	-13	17	0
SMILES	NALP1 yeast inh	Mot1-301 SUMO	PolyA inhibitor	NLRP3 yeast inh	Mot1 SUMO dose
CCN(CC)C(=S)SCC(=O)c1ccccc1	9	-8	-3	29	/
CCOC(=O)C1(CCOc2ccccc2)CCN(Cc2cccs2)CC1	-12	24	14	13	/
CC(C)c1onc(C(=O)N(C)Cc2ccccc2)c1[N+](=O)[O-]	53*	726*	3	12	0
CCCCCNC(=O)c1ccc2c(=O)n(CC3CCCO3)c(=O)[nH]c2c1 (stereo unspecified)	1	773*	-3	16	0
CN(C(=S)NC(=O)c1ccccc1)C1CCCCC1	2	3	-17	17	/
CCOc1ccc(C(=O)Nn2cnnc2)cc1	33*	6	10	6	/
CCOc1ccc(NC(=O)CNc2ccc(C)cc2Cl)cc1	-4	811*	-11	41	-1
Cc1cc(NC(=O)COc2ccc3oc4ccccc4c3c2)no1	0	19	29	13	/
CC1(C)CCc2cc(CN3CCN(c4ccccn4)CC3)ccc2O1	21	725*	-3	8	0
Cc1nnc(N=c2ssnc2Cl)o1	/	606*	/	12	-1
Cc1ccc(F)cc1NS(=O)(=O)c1ccc(Cl)s1	/	378*	/	-28	1
Cc1nc(-c2ccc(Cl)cc2)sc1C1(C)CC(c2c(Cl)cccc2Cl)=NO1 (stereo unspecified)	0	421*	1	9	0
O=C1/C(=C/c2cccnc2)Oc2cc(OS(=O)(=O)c3ccccc3)ccc21	37	2	1	10	/
O=C(C1CCN(C2CC(=O)N(c3cccc(Cl)c3)C2=O)CC1)N1CCCC1 (stereo unspecified)	0	417*	-23	34	-1
COc1ccc(/C=N\Nc2ccc([N+](=O)[O-])cc2)c(C(=O)O)c1OC	11	455*	-1	23	0
Cc1nc2ccccc2n(CC(=O)Nc2cc(Cl)cc(Cl)c2)c1=O	6	+	-11	16	1
Cc1ccc(NC(=O)Cn2nc(C)c3ccccc3c2=O)cc1	10	369*	16	18	0
CCCOc1ccc(C(=O)NNC(=S)NC(=O)c2ccccc2)cc1	-3	-2	-13	13	/
COc1ccc(-c2cn3cc(C(=O)NN)ccc3n2)cc1	-3	-24	-14	-8	/
CS(=O)(=O)c1nc(-c2ccc(F)cc2)cc(C(F)(F)F)n1	25	/	-86	/	/
COc1cccc(N=C2C(=O)N3CCCc4cccc2c43)c1	26	2	9	-4	/
O=C(c1ccco1)N1CCN(C(=O)C2Cc3ccccc3CN2S(=O)(=O)c2ccc(F)cc2)CC1 (stereo unspecified)	12	901*	-12	3	0
C[C@H](CO)N1C[C@H](C)[C@@H](CN(C)C(=O)NC2CCCCC2)Oc2ccc(NS(=O)(=O)c3ccccc3)cc2C1=O	/	4	/	14	/
